From PubChem BioAssay
Tau fibril FP – inhibitors of human tau fibril formation; P10636; Potency, µM (series often up to 57.7 µM), most hits filed as inhibitors; AID 1468; K18 P301L tau heparin fibrillization, Alexa594 FP, 6 h; 0.39% of 280,000 active; further: nearly all actives have a fitted effect of over 55% in size
Target sequence (P10636 561-689 P618L limits assumed): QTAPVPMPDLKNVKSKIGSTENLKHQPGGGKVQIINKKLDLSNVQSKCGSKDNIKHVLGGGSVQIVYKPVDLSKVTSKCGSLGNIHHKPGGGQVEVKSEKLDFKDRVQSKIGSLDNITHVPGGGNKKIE
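Quantitative HTS format: compounds meet 15 uM recombinant K18 P301L tau and Alexa 594-tau tracer in 100 mM sodium acetate pH 7; 20 uM heparin triggers fibrillization at 37 C over 6 hr; FP gives the signal.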
Tau ThT inhib – tau fibrillization inhibition (ThT binding); P10636; recombinant tau K18 P301L, heparin-induced fibrillization, ThT fluorescence; Potency, µM (top dose mostly 57.4 µM), actives largely listed as inhibitors; 2.1% of 270,000 active; further: nearly all actives have a fitted effect of over 55% in size
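In this qHTS, human K18 P301L tau is incubated with compound and heparin for 6 hr at 37 C, and Thioflavin T fluorescence then reports fibril load.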
KDM4E inh – JMJD2E (human) inhibition. JMJD2E catalytic domain, FDH-coupled NADH fluorescence (FDH is formaldehyde dehydrogenase). Potency, µM (highest dose often 57.1 µM), hits mostly inhibitors. 1.6% of 230,000 active. AID 2147; active means well fitted inhibition curve with a large enough effect, not every such curve was filed as active; inconclusive means small, poorly fitted or top-dose-only effect, or another doubt; inactive means no such curve, though single readings can be large or run the other way; further: nearly all actives have a fitted effect of over 50% in size
Target sequence (B2RXH2 1-337 limits assumed): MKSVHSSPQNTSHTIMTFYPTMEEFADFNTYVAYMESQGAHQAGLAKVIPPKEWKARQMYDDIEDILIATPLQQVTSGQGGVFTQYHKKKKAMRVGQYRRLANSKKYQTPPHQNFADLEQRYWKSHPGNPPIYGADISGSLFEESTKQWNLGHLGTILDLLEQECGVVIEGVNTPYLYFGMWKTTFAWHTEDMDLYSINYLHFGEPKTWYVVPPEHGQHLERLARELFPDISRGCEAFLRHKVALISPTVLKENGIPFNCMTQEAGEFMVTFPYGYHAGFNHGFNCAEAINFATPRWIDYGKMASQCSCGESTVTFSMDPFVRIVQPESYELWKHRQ
Coupling enz – inhibits coupling enzyme system, counter-screen for aldolase hits; coupling enzyme system counterscreen, AmpLite Red fluorescence; activity change, negative = inhibition, % at 58.2 µM, hits read low; 0.67% of 290,000 active; AID 2472; in the data active means activity change below about -30%
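Compounds tested against the coupling enzymes alone at 57.5 uM final; readout was AmpLite Red fluorescence (525/598 nm) after 20 min at RT.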
Tau fluor counter – counter-screen for tau fibril formation inhibitors; tau K18 P301L (four-repeat tau fragment) Alexa594 fluorescence, heparin fibrillization; Potency, µM (titrated, usually from 57.7 µM); 0.93% of 280,000 active; AID 1463; further: nearly all actives have a fitted effect of over 55% in size
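Human K18 P301L tau (15 uM unlabeled plus 0.24 uM Alexa 594-labeled, final) in 100 mM sodium acetate pH 7 was mixed with compound and 20 uM heparin and incubated 6 hr at 37 C.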
Sfp inh – inhibitors of Bacillus subtilis Sfp phosphopantetheinyl transferase; 3.5% of 310,000 active; Q9F4F7; Biochemical Sfp PPTase activity, qHTS; Potency, µM, hits mostly inhibitors;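 further: the enzyme is Sfp with the accession as filed and its product quenches rhodamine fluorescence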
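With Hepes-Na pH 7.6 buffer containing 10 mM MgCl2, Sfp (15 nM) modified BHQ-2-YbbR (12.5 uM) using rhodamine-CoA (5 uM). Two reads 30 minutes apart at 525/598 nm yielded each well's rate.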
Of the large screens only hits and unclear results are named; the others gave an inactive call; [ ] = dose if it differs, or a comment. Hits are enriched below; roughly 5.3% of the tested compounds scored in any of these assays. Unless noted, the call rests on the fitted dose curve; in most records, active means well fitted curve in the direction sought with a large enough effect; inconclusive means small, poorly fitted or top-dose-only effect, or another doubt; inactive means no such curve, though single readings can be large; an effect the other way counts as inactive or inconclusive.

Nc1ccc2ncccc2c1	Tau fibril FP inconclusive, Tau ThT inhib 16µM, KDM4E inh inconclusive, Coupling enz -39, Sfp inh inconclusive
O=C(CCc1ccccc1)NC(c1cccs1)c1cc(Cl)c2cccnc2c1O (stereo not given)	none
CS(=O)(=O)N1CCc2cc(C(=O)Nc3ccc(Cl)c(C(F)(F)F)c3)ccc21	Tau fibril FP 20µM, Tau fluor counter inconclusive (no result: KDM4E inh, Coupling enz, Sfp inh)
CC(C)c1nnc(NC(=O)c2nc(S(=O)(=O)Cc3ccccc3F)ncc2Cl)s1	none (no result: Tau fibril FP, Tau ThT inhib, KDM4E inh, Coupling enz, Tau fluor counter)
CCc1nnc(NC(=O)c2nc(S(=O)(=O)Cc3ccc(C)cc3)ncc2Cl)s1	Tau ThT inhib inconclusive (no result: KDM4E inh, Coupling enz)
CCCn1c(=O)c2sccc2n2c(CCCC(=O)Nc3ccc(Oc4ccccc4)cc3)nnc12	none (no result: KDM4E inh, Coupling enz, Sfp inh)
COCCN1CCc2[nH]c(=S)[nH]c(=O)c2C1	KDM4E inh inconclusive, Sfp inh 56µM
O=C1CC(=O)N(Cc2ccco2)C(=O)N1	Tau fibril FP inconclusive, Tau ThT inhib inconclusive, Sfp inh 50µM
Cc1c(NC(=S)N/C(=N/S(=O)(=O)c2ccccc2)c2ccccc2)c(=O)n(-c2ccccc2)n1C	Tau fluor counter inconclusive (no result: Tau ThT inhib)
COC(=O)COc1ccc(C2C(C(=O)OC)=C(C)NC3=C2C(=O)c2ccccc23)cc1OC (stereo not given)	Tau ThT inhib 14.1µM, Tau fluor counter 14.1µM[quencher] (no result: KDM4E inh, Coupling enz, Sfp inh)
CCOC(=O)c1c(C(=O)OCC)c(C)n(N2C(=O)CSC2=S)c1C	Sfp inh 15.8µM
COc1ccc(NC=O)c(C(=O)CCNC(C)=O)c1	none (no result: Tau fibril FP, Tau ThT inhib, KDM4E inh, Tau fluor counter)
C=C1CCN(C(C(=O)O)C(C)C)S(=O)(=O)c2ccccc21 (stereo not given)	none (no result: Tau fibril FP, Tau ThT inhib, KDM4E inh, Tau fluor counter)
Cn1c(-c2ccccc2)cnc1NCc1cc2c(cc1[N+](=O)[O-])OCO2	Sfp inh 56.2µM
COc1ccc(-n2c(NC(=O)c3ccco3)c(C#N)c3nc4ccccc4nc32)cc1	Coupling enz -51.9, Sfp inh 35.5µM
CC(/C=C(\NC(=O)c1ccccc1)C(=O)N=Nc1c(O)[nH]c2ccc(C)cc12)=C\c1ccccc1	Tau ThT inhib 20µM, Tau fluor counter inconclusive
COc1ccc2c(c1)cc1c(=O)n(CC(=O)NCCCc3ccccc3)nc(C)n12	none (no result: KDM4E inh, Coupling enz, Sfp inh)
CC(=O)Nc1ccc(S(=O)(=O)NNc2ccc([N+](=O)[O-])cc2)cc1	Sfp inh 22µM (no result: Tau fibril FP, Tau ThT inhib, KDM4E inh, Tau fluor counter)
Cc1ccc(-c2c(C#N)c(N)nc3c2CCCCCC3)o1	KDM4E inh inconclusive
COc1cccc(NS(=O)(=O)c2ccc3[nH]cc(C(=O)NCCC(C)C)c(=O)c3c2)c1	Tau fibril FP inconclusive, Tau fluor counter inconclusive
CS(=O)(=O)NCCNc1ccc(C(F)(F)F)cc1[N+](=O)[O-]	none
Cc1ccc(-n2c3c(cc(-c4nc(-c5ccc(Cl)cc5)cs4)c2=O)C(=O)CC(C)(C)C3)cc1C	none (no result: KDM4E inh, Coupling enz, Sfp inh)
CCOc1ccc(Cl)cc1CNCCCSc1nnnn1C	none (no result: KDM4E inh, Coupling enz, Sfp inh)
Cn1c(=O)c(Nc2ccc(O)cc2)c2c3c(cccc31)C(=O)c1ccccc1-2	Tau fibril FP inconclusive, Tau ThT inhib 7.94µM, Tau fluor counter 14.1µM[quencher]
CC(=O)c1ccc(NC(=S)Nc2cccc(S(=O)(=O)Nc3c(C)n(C)n(-c4ccccc4)c3=O)c2)cc1	Sfp inh 22µM
CN(c1ccc(C(=O)Nc2ccc(Cl)cn2)cc1)S(=O)(=O)c1ccccc1	KDM4E inh inconclusive
Cc1cccc(C)c1OCC(=O)NC1CC1	Sfp inh 50.1µM (no result: Tau fibril FP, Tau ThT inhib, KDM4E inh, Coupling enz, Tau fluor counter)
COc1cccc(OCCOc2ccc(/C=C3/SC(=S)NC3=O)cc2)c1	Sfp inh 50.1µM (no result: Tau fibril FP, Tau ThT inhib, KDM4E inh, Tau fluor counter)
Cc1cc(NC(=O)CSCC(=O)N(c2cccc(Cl)c2)C(C(=O)NC2CCCCC2)c2ccc(O)c(O)c2)no1 (stereo not given)	KDM4E inh 10µM
O=C(NCc1ccccn1)c1ccc(=O)oc1	KDM4E inh inconclusive, Sfp inh 89.1µM
O=S(=O)(Cc1noc(-c2ccc(Cl)cc2)n1)Cc1ccco1	Sfp inh 3.98µM
CCOc1ccc(S(=O)(=O)Nc2cc3c(C(=O)OC)c(COC)oc3c3ccccc23)cc1	none (no result: KDM4E inh, Coupling enz, Sfp inh)
